# Results published in PubChem BioAssay AID1159506 (National Center for Advancing Translational Sciences (NCATS), 2015).
# The full ranking holds about 59,000 sequences; the median of the read-out is about -0.00055, and the lowest 2% start at about -2. The sample as a whole holds a higher share of the lowest values than the screen did.
# Test: Identification of proteins required for the processing of the EWS-FLI1 nascent transcript;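 further: robust z of luciferase light less the median z of siRNAs with the same seed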
# Conditions: TC32 Ewing sarcoma NR0B1-luc vs CMV-luc (EWS-FLI1 target promoter against control promoter), 48 h; screened at 20 nM (by protocol)
# How it was run: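 Three siRNAs per gene, each in a separate well at 20 nM, were transfected into TC32 cells bearing either reporter construct. Luminescence was measured two days on, and per-gene comparison relied on seed-corrected Z values.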
row,Sequence,seed-corrected z-score
1,UAUUCUGUAGGCUCAAAAC against KRTAP4-11,-3.43
2,UCUGGGAACACCCUCAGCA against GABRR2,-0.593
3,UAUAGCGAAGGGACAAACC against LRRTM3,0.0787
4,AACUGGUUCAUCAGUGUCC against WDR89,-2
5,AAUGGAUCCAAAGAGGCUA against KIFC2,0.744
6,AAAGCAGUUGGAACCGUUG against KRTAP24-1,0.448
7,UUCCGGAUAGCCUACAUCC against USP36,-0.445
8,UUGCGCUCUAGUUCCAGGC against PRPH,-0.44
9,UAUACUCCCGCACAUAGCC against PI4KA,-0.673
10,UGUCCAUGAAAUUUCUCUG against ARL2BP,1.12
11,UAUAGGAGCUCUAGGAUCU against CSTF2T,-0.439
12,AUAGUAAGCAGCCUUCUGC against HOXD3,-3.99
13,UCUGGAUUAUGGGUAGGCC against CHTOP,-1.42
14,UUCUCAGAAACUGCACGGC against SYNGR4,0.497
15,UCAUGUAAUCUAGCGAUCG against ENTHD1,0.768
16,UCUAGACCUAUGGACAGUC against WDFY2,-0.0809
17,AGAGUGACCAGUCCGGUAG against CIDEA,0.43
18,UUCGUUAGGUUUCCUUUCG against HIVEP2,-0.393
19,UUCUUGACUGCUGGUAUAG against C3orf30,-0.465
20,UUCUUCAUGCGCAGUGUGG against INF2,0.288
21,UUACGGAUCAUGUGGUCUU against SCNN1B,0.029
22,UUCCAGACCAUGAGAUGCC against PIGO,-0.121
23,UUUCAAUCUUGUCUGAGGC against COX11,-0.764

row,Sequence,seed-corrected z-score
1,UCUAAUUCCAGGUAAAUUU against GOLT1B,0.519
2,UCUGCUUGUAGUGAAAGUC against DUSP9,-3.42
3,AACUGUCUUGUUGCUCUUG against NFKBID,-0.0314
4,UAUCUGGUAUGCUACGUCC against CCDC7,0.683
5,UAUUAGGAGAUAUGAAGUG against PSMB7,0.622
6,UCCGGAUAUACUGUGCUUC against PCMTD2,0.0601
7,UAACGAAUAAUUUCUGCUC against HPGDS,-0.285
8,UAUGCGACAAAGAAUGACU against OR4N3P,0.242
9,UCUGCUACUCCAUUGAUCU against TRMT12,-1.63
10,AUAGGAGUAAGAAUUUUUG against NUDT10,-0.635
11,AUUCUCACCAGACAUCCUG against KRT74,1.12
12,UAUCUGAGAGUGAUCCUUC against LRRC47,1.55
13,UUGAGUGCAAAGGCUUGUC against SLC25A12,1.4
14,UAUACGAUAAUGAAAUUCC against SPINK13,0.358
15,ACAGUUAAGACACCACUCC against FXN,1.1
16,UUGUUUAUGAGCAAGGUGG against RPL41,-0.22
17,AUCUGGUUCAUUACAGUAG against BSDC1,-2.55
18,UGGGUUCCCAGUAACACUC against RPRD2,-0.107
19,UGCUUUUUCAUGGACCACC against SOD1,-3.09
20,UUCUUUUGUCCAUACAAUC against TAS2R45,-2.34
21,AUUUUGAACAUGUUUGCUG against NAPA,0.31
22,UGCGCGAUGAUGAGUACCG against ABCB9,0.705
23,UUGUCAAACAGGACUGAGU against AZIN2,-0.00443

row,Sequence,seed-corrected z-score
1,ACAGCACCUAGCAUGAUUG against HIGD1B,1.03
2,UGACUUCACAUGGACUACG against IDH3B,-2.07
3,AUAGUUAUCCUUUAAUAAC against SLC2A3,-2.2
4,UGUGCGACUGGAGAAUGCG against KRT81,-0.00183
5,UAUUAGUCCCGGACGAAUG against SCAF8,-0.115
6,UACAUGAGCCUUGAUCUGG against FAU,1.08
7,UGCUUUUGGAGUGCUAUGG against ANKLE1,-2.74
8,UCUGCUUCACCAGUUACUC against HNRNPH1,-2.08
9,UUUGGAGACAACAAGGUCG against SYN3,-0.442
10,UCCACGAAUAGCAAUAUGC against KIDINS220,-1.19
11,AUCUGUAUAAUCGACAGGC against BARD1,-1.42
12,UUUGGUGACUGGACCGUUC against TRIM24,-0.553
13,AUUGUGGUAGUAGUGUUGG against NUP62CL,-2.29
14,UCUGGUAGUUCUUCAAGGC against LINC00238,0.0623
15,AAUGUAUCAAGUAUGUCGG against C16orf62,-2.25
16,UCCAUUCCUAUACUAGUCC against ABCG2,-0.43
17,UUUACCACAGGUUUCUUCC against HIRIP3,-0.591
18,UAAUAGACCACGGAGUCUU against TMEM130,-3.42
19,UACAGACAUAUGUACAUCC against CCDC12,-2.89
20,UACAAUUACAUCAUCGUCC against GLT8D2,-0.139
21,UCCAGUUGUAGUUCGGCAG against KISS1,-2.32
22,UCUCGAUGAAGUCAAACAG against COPG1,-2.97
23,AUAGGCAAGAGUGACAAGC against CNGB3,0.169

row,Sequence,seed-corrected z-score
1,AUAUGUAUCAGAACUGGGA against SAE1,-0.67
2,UUCGAAUAGUAGAAAGUCG against ABCB5,0.0668
3,UUGAUUCUCGGGUCUUUGG against FAM71F2,-12.6
4,UUUGUGUCCACCGUUAUAA against EVPLL,0.153
5,UGUCGGAUGAGGUCAUUGC against TNS4,-2.96
6,UGAGAUAUGCGACAGAUGG against ACOX2,-0.67
7,AUCUUUCCCAGGUUUUUCG against ZNF669,-2.19
8,UAGUUAAUGGAGUAACUCC against KDM5C,-0.0641
9,UGGUAUAUAAGGGAUGAGC against ZNF611,-2.07
10,ACCUUGACCAGAAAGCUGC against C20orf27,-0.672
11,AAACUUCUUGGGUUUCUAC against ZBTB8OSP1,0.246
12,AGAGUUGUUGUCAUCUUCC against CACNA1S,-0.313
13,UCUAUUACUUUCACAAUGC against KDM6A,-0.344
14,AAACUGGUCAUCAUCCACC against SIKE1,0.42
15,UUAUUUAUGUAGUUCAGGA against IZUMO4,-1.87
16,UAACUGAUCAGACCACAAC against TUBA1A,0.266
17,AUAUCAACAAGCCCAAUUC against KCNB2,-0.883
18,UUCCAUAUUACCGAGGUCC against ALCAM,0.291
19,UGUGGAAACAUUGAUCUGC against PRPF4,-1.56
20,UCCGUGAGAACUCAUAAGG against TG,-0.13
21,UAAGUUGCAUGCCUGGUCA against RIMKLA,-3.91
22,AUAAGUUGCAGCAAAAUCC against MAB21L1,-0.725
23,UUUGGAGCUUGGGAAUUGC against ARHGAP27,-0.993

row,Sequence,seed-corrected z-score
1,UUAAAGACUUCAUAAAAGC against SLC25A3,-0.603
2,UUAUUGAUGCGUUGAUUUG against CCDC88C,0.00274
3,AUAGCGAUUAUUCUCACAG against PDHA1,0.0331
4,AAAGCUAACAUAUUGUAGU against MSGN1,-0.0625
5,UAUGGGACACUUAUUGGAG against PVRIG,-0.543
6,AAGCUGAUAAUAGGCUUUC against DNAJA3,-0.565
7,UUAUGCUUAGGUAACUUGC against AADACL3,-3.87
8,UUUAGAACUGGUUAUUUUC against DEFB116,0.117
9,UUGGAAUCAGUCAUGCUCA against SFTPD,0.0218
10,UAGCGAUUGUGAAUCUUGC against RNF19A,-0.443
11,AUCGAUGAUAGCCUGCUCG against ANXA8L1,-2.86
12,UCUGGGCGUAGACAACUGC against CNTFR,-2.12
13,UUAUGUACCUUGUUACAUU against CD72,-0.111
14,AGACAGAUGCGUUUGAUUC against PYDC2,0.835
15,UCCGUUAUUAGCAUCUGCC against 6-Mar,-0.0888
16,UAUAGGUCAGGCAACCUUG against ATP11AUN,-0.763
17,AGACAUAACACUACGAGAC against GBA2,0.274
18,AUUCUUCUAGGCAUUGCCC against PDE6D,0.469
19,AGCUGUAGCACCAUCAACG against OR7G3,-1.26
20,UCACUGUCAAUCAUGCGCU against CACNG1,-1.04
21,UCGUCUAUUGAUGAUGUCG against AQR,-2.1
22,UCGGUUUUCCUCAAAAUGG against SESN1,0.94
23,UAUACACCAAUGUCGGUCC against KDM5A,0.142

row,Sequence,seed-corrected z-score
1,UCCGGAAGUACUGUCGAAG against PPP2R1A,-0.186
2,AAUGGUAGAACAUCCCUGC against RIN2,-0.24
3,UGCAGUAAACAUUUCGUUG against ADAMTS9,-0.75
4,UUCAGCAUUACUCUCUGCG against RPL17P39,-2.51
5,ACUGUAAUUACUAAGAUCU against CXCR2,-1.37
6,UCUGAGUCCUCUGUAACCU against MZF1,-2.17
7,UUUGGAGCAAGUAAUCCCU against ATP5SL,0.0327
8,UUCGGUCUGCUAAUGCUGG against CNOT2,1.7
9,UUUCAUUGAAGCGGAAGCG against CRYGD,0.834
10,UUGCGACUCAUGAAAUGGG against INO80,0.511
11,AUGAGUACAGACAAGGUCC against DRD1,-0.626
12,UGUUGUUGUGACAAAAUCG against EIF5,0.296
13,UAGAAAGUCUUUACUAUGU against PIGA,-1.02
14,AUAGCUGCAGGAUCUAAGC against POLR3A,-3.95
15,AUCUGUCCAAGACAUUUGC against CHRNA7,-1.18
16,UGCAUCUUCUCUUAUGUGC against C16orf90,-1.02
17,UACAACAAUAGCCACAGCU against OR52W1,-2.15
18,UCAAGGACCAGGCCGUUUU against ALG1L3P,1.09
